Results filed as inconclusive are left out. Values without a mark were called inactive. Active and inactive are the calls of the source. Calls come from the whole dose curve; as a rule, active = well fitted inhibition curve with a large enough effect; inconclusive = small, poorly fitted or top-dose-only effect; inactive = flat fitted curve, though single readings scatter.
assay: CHOP2 Reporter Counterscreen Assay for Inhibitors of Ubiquitin-specific Protease USP2a; conditions: purified enterokinase, fluorogenic substrate, 485/531 nm; series mostly up to 38.3 µM; activity change, negative = inhibition: at the top concentration;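 note: activated enterokinase alone at 50 pM in a cell-free format rather than USP2a or CHOP2; nearly all actives have a fitted effect of over 55% in size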
Summary of the method: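 Fluorescence (485/531 nm) read 10 min after adding 25nM reporter substrate to 50 pM activated EK preincubated 30 min RT with compound; Tris pH 8.0/CaCl2/CHAPS buffer. Data normalized to buffer-alone inhibition; concentration-response curves fitted.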
% is set by controls: 0 for no effect and ±100 for the full control effect; potency is the fitted concentration of half-maximal effect.

**Q.** For `O=C(CCS(=O)(=O)c1ccc(Br)s1)NC1CCCC1`, which “activity change, negative = inhibition” value is on record?
**A.** 0.117%

**Q.** With `Cc1cc(N2CCOCC2)nc(SCC(=O)c2ccc(Cl)cc2)n1` as the molecule, how does the “activity change, negative = inhibition” value read?
**A.** 4.72%

**Q.** Which “activity change, negative = inhibition” value does the source give for `C=CCn1c(O)c(C(CC)=NCCN2CCOCC2)c(=O)[nH]c1=O` here?
**A.** 6.89%

**Q.** For `O=C(O)C(Cc1ccccc1)N1C(=O)/C(=C/C=C/c2ccco2)SC1=S` (configuration not stated), which Potency is on record?
**A.** 2.51 µM (active)

**Q.** Which “activity change, negative = inhibition” value does the source give for `O=C(CSc1nc(O)cc(=O)n1-c1ccccc1)NC1CCCCC1` here?
**A.** -0.765%

**Q.** For `CCOC(=O)N1CCC(NC(=O)c2ccc(OC)c(CN3CC(=O)N4CCCC4C3=O)c2)CC1` (configuration not stated), which “activity change, negative = inhibition” value is on record?
**A.** 0.139%

**Q.** Which “activity change, negative = inhibition” value does the source give for `C(=N\N(c1ccccc1)c1ccccc1)/c1ccccn1` here?
**A.** -1.74%

**Q.** Which “activity change, negative = inhibition” value does the source give for `CC(C)n1c(/C=C/[C@H](O)C[C@H](O)CC(=O)O)c(-c2ccc(F)cc2)c2ccccc21` here?
**A.** 5.52%

**Q.** With `COc1cccc(N2CCN(C(=O)CN(C)S(=O)(=O)c3ccc4c(c3)CCC(=O)N4)CC2)c1` as the molecule, how does the “activity change, negative = inhibition” value read?
**A.** 8.91%

**Q.** Which Potency does the source give for `COc1ccc(Cl)cc1C(=O)Nc1cccc(-c2ccc3nncn3n2)c1` here?
**A.** 10 µM (active)

**Q.** Which “activity change, negative = inhibition” value does the source give for `COc1ccccc1N1C(=O)CC(N2CCc3ccccc32)C1=O` (configuration not stated) here?
**A.** 2.53%

**Q.** Which “activity change, negative = inhibition” value does the source give for `CCOC(=O)CN1C(=O)S/C(=C/c2ccc(O)c([N+](=O)[O-])c2)C1=O` here?
**A.** -6.49%

**Q.** For `COc1cccc(NC(=O)c2ccccc2-c2nc(-c3cccc(C)c3)no2)c1`, which “activity change, negative = inhibition” value is on record?
**A.** -4.15%

**Q.** With `O=C(NN=Cc1ccc(N2CCOCC2)s1)c1ccc([N+](=O)[O-])cc1` as the molecule, how does the “activity change, negative = inhibition” value read?
**A.** -0.184%

**Q.** With `Cc1ccc(C(=O)NCc2ccc3c(c2)OCO3)cc1N1CCCC1=O` as the molecule, how does the “activity change, negative = inhibition” value read?
**A.** 2.1%

**Q.** With `COc1ccccc1C1NC(c2ccccc2OC)C(C)C(=O)C1C` (configuration not stated) as the molecule, how does the “activity change, negative = inhibition” value read?
**A.** 3.82%

**Q.** For `COC(=O)c1[nH]c2cc(OC)ccc2c1N`, which “activity change, negative = inhibition” value is on record?
**A.** 1.82%

Source: PubChem BioAssay AID493169 (National Center for Advancing Translational Sciences (NCATS), 2011)
